Screening data: PubChem, National Center for Advancing Translational Sciences (NCATS)
SARS PLpro yeast: SARS-CoV PLP inhibition in yeast | S. cerevisiae expressing SARS-CoV PLpro, growth rescue | Potency, µM (titrated, usually from 32.9 µM), without a hit: top-dose activity, positive = growth rescue, most hits filed as activators | 0.19% of 330,000 active | AID 485353; calls by dose curve; also: potency is read from the fitted curve at half-maximal effect; 0% is about no effect; nearly all actives have a fitted effect of over 55% in size
FMDV antiviral: blocks foot and mouth disease virus; 1.2% of 410,000 active; Potency, µM (series often up to 57.9 µM), inactives show top-dose activity change, negative = inhibition, most hits filed as inhibitors; FMDV antiviral cell-based qHTS; AID 1159524; calls by dose curve; tested in HEK293T cells; also: read-out not given here; potency is read from the fitted curve at half-maximal effect; % is scaled to controls: 0 for no effect and ±100 for the full control effect; nearly all actives have a fitted effect of over 45% in size
HCMV inh: inhibitors of human cytomegalovirus. activity change, negative = inhibition, % at 57.5 µM. HFF cells, HCMV-luciferase reporter, 72 h; active compounds read low. 4.5% of 410,000 active. AID 1259415; in the data active = activity change below about -60%; inconclusive = no clear call, values can overlap the other calls; inactive = above about -39%; also: % is scaled to controls: 0 for no effect and ±100 for the full control effect
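Steps: HFFs plated, 16 h 37C; compounds added; HCMV-luciferase added to MOI 1 PFU/cell; 72 h 37C; OneGlo reagent, 5 min room temperature; luminescence read, normalized to controls.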
MARV entry inh: blocks Marburg virus binding to or entry into cells; Potency, µM (doses to about 37.8 µM), without a hit: at the top dose activity change, negative = inhibition, usual class: inhibitors; Marburg virus pseudotyped entry inhibition, cell reporter; 1.8% of 300,000 active; calls by dose curve; tested in HEK293 cells; also: potency is read from the fitted curve at half-maximal effect; % is scaled to controls: 0 for no effect and ±100 for the full control effect
LASV entry inh: blocks Lassa virus binding to or entry into cells. Lassa virus pseudotype entry inhibition, cell reporter. Potency, µM (highest dose often 37.9 µM), inactives show top-dose activity change, negative = inhibition, usual class: inhibitors. 1.2% of 300,000 active; calls by dose curve; tested in HEK293 cells; also: potency is read from the fitted curve at half-maximal effect; % is scaled to controls: 0 for no effect and ±100 for the full control effect; nearly all actives have a fitted effect of over 50% in size
HCV inhibitor: inhibitors of hepatitis C virus infection; Huh7.5.1 HCVcc-Cre infection, luciferase reporter, 44 h; Potency, µM (doses to about 41.8 µM), for the others: top-dose activity change, negative = inhibition, most hits filed as inhibitors; 3.4% of 340,000 active; active = well fitted inhibition curve with a large enough effect; inconclusive = small, poorly fitted or top-dose-only effect, or another doubt; inactive = no such curve, though single readings can be large or run the other way; also: potency is read from the fitted curve at half-maximal effect; % is scaled to controls: 0 for no effect and ±100 for the full control effect
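After 44 h co-culture of compound, cells and HCVcc-Cre (~0.5 moi), substrate is added for 15 min at room temperature and luciferase measured over 15 sec. Cells were seeded at 1,000/well and pre-cultured 4 h.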
An asterisk follows results filed as active; u = inconclusive; x = no result given; ! = repeats disagree; [ ] = remark or other dose. Shown are actives, neighbours in structure and some others; about 8% of the full set was active somewhere.

SMILES	SARS PLpro yeast	FMDV antiviral	HCMV inh	MARV entry inh	LASV entry inh	HCV inhibitor
OCc1ccc(-c2nn(Cc3ccccc3)c3ccccc23)o1	x	-1%	u	2.6µM*	2.9µM*	u
COc1ccccc1NC(=O)Cc1csc(NC(=S)Nc2ccc(C)cc2)n1	1%	u	-102*	4%	u	u
CC1CCN(C(=O)Cn2c3ccccc3c3nc4n(c(=O)c32)CCCS4)CC1	0%	-16%	-61*	12%[46.1 µM]	-16%[46.1 µM]	8%
CCOC(=O)c1c(Nc2ccc(OCC)cc2)nnc(-c2ccccc2)c1-c1ccccc1	x	0%	-34	-25%[46.1 µM]	u	x
O=C(NCCc1ccncc1)c1cnn(-c2ncc3c(n2)-c2ccccc2CCC3)c1C1CC1	x	-12%	x	x	x	x
CS(=O)(=O)N1CCCC(c2nc(-c3ccc(S(=O)(=O)NCc4ccccc4)cc3)no2)C1 (stereo not given)	-4%	u	-95*	0.13µM*!	u	u
Cc1c(C(=O)NCCC2=CCCCC2)oc2ccc(S(=O)(=O)N3CCC4(CC3)OCCO4)cc12	-11%	18µM*	-27	u	u	13µM*
COc1cc(OC)cc(C(=O)Nc2cc3c(cc2N2CCCC2)n(C)c(=O)c(=O)n3C)c1	x	-13%	57	x	16%[46.1 µM]	x
O=C(Cn1cncn1)N1CCOc2ccc(CN3CCN(c4ccccc4)CC3)cc2C1	x	-5%	x	x	x	x
O=C(Cc1ccc(-c2ccccc2)cc1)NCc1ccccc1	14%	-6%	-83*	-6%	u	-18%
Cc1cc(Cl)ccc1OCC(=O)NC(=S)Nc1ccc(Cl)cn1	-2%	16%	-1	x	x	15%
CC(=O)n1cc(Nc2ccccc2C(=O)O)c2ccccc21	-3%	1%	42	10%[46.1 µM]	11%	3%
CCCCC(=O)NC(c1ccc(Cl)cc1Cl)c1ccc2cccnc2c1O (stereo not given)	u	10%	-104*	u	7.1µM*	u
COc1cc2c(C(=O)N3CCOCC3)c(CSc3ccccc3)n(C)c2cc1Br	-3%	u	-9	u	u	10µM*
c1cnc2c(c1)ccc1ncccc12	-1%	1%	0	x	x	8%
Cc1ccc(NC(=O)Cn2nc(C)n3cccc3c2=O)c(C)c1	x	5%	-24	u	12%[46.1 µM]	x
OCCC1CN(Cc2cnc(-c3ccc(Cl)cc3)nc2)CCN1C1CCCC1 (stereo not given)	0%	u	u	u	-5%	7.1µM*
CCOC(=O)c1ccccc1NS(=O)(=O)c1c(-c2ccc(C)cc2)csc1C(=O)OC	x	0%	-65*	x	-29%[46.1 µM]	x
COc1ccc(/C=C2\COc3ccccc3C2=O)c(OC)c1	-7%	30%	8	u	-27%[46.1 µM]	u
CC(Sc1nc(N)cc(=O)[nH]1)C(=O)Nc1sc2c(c1C#N)CCCC2 (stereo not given)	0%	u	-66*	u	u	u
CN1CCN(c2nc(-c3ccccc3)cc(C(F)(F)F)n2)CC1	0%	-1%	-3	u	-19%	u
O=C(NCCc1ccncc1)Nc1cccc(Cl)c1	0%	-1%	19	3%	-1%	2%
CCN(CC)CC(=O)Nc1ccc2c(c1)N(C(=O)CN(CC)CC)c1ccccc1CC2	0%	x	5	8.2µM*	u	u
CC(C)NC(=O)c1ccc(-n2c(-c3ccccc3)cc3c2CCCC3)cc1	x	-13%	-68*	x	u	x
CCOc1ccc(S(=O)(=O)NCc2nc3cccnc3n2Cc2ccccc2OC)cc1	x	66%	-26	x	-35%[46.1 µM]	x
SMILES	SARS PLpro yeast	FMDV antiviral	HCMV inh	MARV entry inh	LASV entry inh	HCV inhibitor
Cc1cccc(NC(=O)c2sc3nc(-c4ccccc4)cn3c2C)n1	-5%	x	u	u	u	13µM*
O=S(=O)(CC(CN1CCOCC1)N1CCOCC1)c1ccccc1 (stereo not given)	-3%	-12%	-29	x	x	23%
Cc1cccc(C(=O)N2CCc3cc(-c4nc(NC(=O)CN5CCCC5)sc4C)ccc32)c1	-2%	-21%	1	10µM*	u	13µM*
O=C(c1cccs1)c1cn(CCOc2ccc(F)cc2)c2ccccc12	x	-21%	37	-15%[46.1 µM]	21%[46.1 µM]	x
O=C(CCCN1C(=O)/C(=C\c2cccs2)SC1=S)Nc1ccc(C(=O)O)cc1	2%	-5%	u	5%[46.1 µM]	u	25%
COc1ccc(N2CCN(CCCNC(=O)c3ccc4nc(CCc5ccccc5)oc4c3)CC2)cc1	x	u	-14	x	10µM*	x
COC(=O)c1ccc2c(c1)c(-c1ccccc1)c(-c1ccccc1)n2C	5%	u	-12	x	x	7.1µM*
Cc1ccc2[nH]c(CN3CCC(CO)(CC4CCCCO4)CC3)c(C)c2c1 (stereo not given)	0%	-20%	-70*	u	5µM*	-15%
N=C1S/C(=C\c2ccc(-c3cccc(Cl)c3)o2)C(=O)N1c1nccs1	-13%	-8%	-78*	3.2µM*	u	14%
CCCCN(C)CCNC(=O)c1ccc2c(=O)n(CCc3ccccc3)c(=O)[nH]c2c1	x	-5%	4	-13%[46.1 µM]	u	x
COC(=O)N[C@H](CC(C)=O)c1ccc(Cl)cc1	x	x	x	3%[14.2 µM]	x	x
COc1ccc(NC(=O)Nc2cccc3ccccc23)cc1S(N)(=O)=O	2%	8%	-5	10%[46.1 µM]	4µM*	18%
COc1ccc(-n2cc(-c3ccccc3)[nH]c2=S)c(OC)c1	1%	u	-65*	x	x	u
Cc1cc(Cl)ccc1OC(C)C(=O)Nc1cccc(S(=O)(=O)N2CCOCC2)c1 (stereo not given)	x	-1%	-30	x	x	x
COc1ccccc1NS(=O)(=O)c1ccc(NC(=O)N2CCCCC2)cc1	-5%	-13%	39	-18%	-6%	x
O=C(N=Nc1c(O)[nH]c2ccc(Br)cc12)c1ccccc1-n1cccc1	-12%	u	u	u	u	18µM*
NC(=O)c1c(NC(=O)Cc2cccs2)sc2c1CCC2	0%	1%	-17	3%	-13%	u
CC(=O)CCc1c(C)nc2ccc(C)cc2c1Cl	-2%	23%	-80*	9%[46.1 µM]	-5%	-12%
COc1ccc2[nH]c3c(c2c1)CC(C)NC3=O (stereo not given)	-2%	10%	-75*	x	x	-27%
CN[C@@H]1C[C@@H](c2ccc(Cl)c(Cl)c2)c2ccccc21	-8%	x	x	4.6µM*	13µM*	x
CC(=O)N1CCN(c2ccc(NC(=O)c3ccc(Br)o3)cc2Cl)CC1	-1%	18%	-31	x	x	-19%
COc1ccc(OCCSc2nnc(C)n2-c2ccccc2)cc1	6%	-16%	-13	u	9.2µM*	1%
COc1ccc(NC(=O)Cn2ccn(Cc3ccccc3)c(=O)c2=O)cc1Cl	x	1%	-37	x	-21%[46.1 µM]	x
COc1cc(CNC(C)c2ccccc2)cc(Br)c1OCc1ccc(F)cc1 (stereo not given)	-5%	-30%	u	3.5µM*	u	22µM*
CN(CC(=O)Nc1cc(S(=O)(=O)N2CCCCCC2)ccc1Cl)Cc1ccc2c(c1)OCO2	0%	-26%	-1	x	x	u
